# High-throughput results deposited in PubChem BioAssay by National Center for Advancing Translational Sciences (NCATS).
# Anthrax LT inh: qHTS Assay for Anthrax Lethal Toxin Internalization; Cells, anthrax lethal toxin internalization, FRET ratio (460/530); Potency, µM (titrated, usually from 40 µM), without a hit: top-dose activity change, negative = inhibition, actives largely listed as inhibitors; actives 0.67% (n = 70,000); AID 912, 2007; further: on the % scale 0 is the no-effect control and ±100 the full control effect; nearly all actives have a fitted effect of over 50% in size
# AmpC inh no det: Promiscuous and Specific Inhibitors of AmpC Beta-Lactamase (assay without detergent); P00811; AmpC nitrocefin hydrolysis, absorbance 480 nm, no detergent; Potency, µM (highest dose often 28.7 µM), for inactives: at the top dose activity change, negative = inhibition; actives 1.8% (n = 71,000); further: % of control where 0% means no effect
# Target sequence (P00811 whole entry, looked up): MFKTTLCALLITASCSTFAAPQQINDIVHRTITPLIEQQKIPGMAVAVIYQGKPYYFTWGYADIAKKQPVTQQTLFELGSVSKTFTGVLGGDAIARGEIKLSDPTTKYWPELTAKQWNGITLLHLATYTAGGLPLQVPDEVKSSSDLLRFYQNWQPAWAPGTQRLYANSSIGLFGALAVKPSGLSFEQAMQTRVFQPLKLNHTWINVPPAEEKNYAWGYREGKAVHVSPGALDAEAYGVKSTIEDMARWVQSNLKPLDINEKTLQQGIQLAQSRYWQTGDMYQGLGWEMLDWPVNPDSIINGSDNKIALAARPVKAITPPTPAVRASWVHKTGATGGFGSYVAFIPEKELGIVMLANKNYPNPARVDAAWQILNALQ
#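 Enzyme, pH 7.0 phosphate. Compound titrations were pre-incubated with AmpC for 15 min at room temperature before nitrocefin (stock 800 uM) addition; product formation was recorded at 480 nm every 20 s for 4 min.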
# AmpC det inh: Promiscuous and Specific Inhibitors of AmpC Beta-Lactamase (assay with detergent). purified AmpC, nitrocefin hydrolysis with detergent. Potency, µM (highest dose often 28.7 µM), without a hit: top-dose activity change, negative = inhibition. actives 0.09% (n = 71,000). P00811; active means well fitted curve in the direction sought with a large enough effect; inconclusive means small, poorly fitted or top-dose-only effect; further: on the % scale 0 is the no-effect control and ±100 the full control effect
#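 E. coli AmpC (5.3 nM) in 20 mM phosphate pH 7.0 with 0.01% Triton X-100, preincubated 15 min RT with compound; nitrocefin (2 uL of 800 uM stock) hydrolysis followed by 480 nm absorbance every 20 s over 4 min.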
# SmPrx2 inh: Schistosoma Mansoni Peroxiredoxins (Prx2); Potency, µM; Schistosoma mansoni peroxiredoxin 2 (Prx2); AID 448, 2006; S. mansoni Prx2 activity coupled to TGR/GSH (TGR is thioredoxin glutathione reductase), NADPH fluorescence loss, qHTS; actives 0.07% (n = 65,000)
#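 Prx2 inhibition was measured as reduced NADPH consumption when electrons flowed from NADPH through TGR and glutathione to Prx2 and H2O2. Plates were read kinetically over 8 min; enzyme reagents were held at 4 deg C during dispensing.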
# The depositor's hits bear a star; ? = inconclusive; . = no result shown; [ ] = another dose, or the depositor's remark. Sampled rows, rich in hits. Any-hit rate of the full collection: about 2.4%. Unless noted, the call rests on the fitted dose curve. Potency means the concentration at half of the fitted maximal effect.
SMILES,Anthrax LT inh,AmpC inh no det,AmpC det inh,SmPrx2 inh
C/C(CCN1CCCc2nc(C)c(C)cc21)=N\O[C@@H](C)c1cc(-c2c(C)cc(C)cc2C)no1,6%[8 µM],.,.,.
Fc1ccc(C(OCCN2CCN(CCCc3ccccc3)CC2)c2ccc(F)cc2)cc1,?,13%,-6%,>57
NC(N)=Nc1ccc2[nH]c3c(c2c1)C[C@]1(O)[C@@H]2Cc4ccc(O)c5c4[C@]1(CCN2CC1CC1)[C@H]3O5,3%,-4%,-3%,>57
CC(=O)NCCn1c(SCC#N)nc2ccccc2c1=O,?,6%,1%,>57
CCOC(=O)C1CCCN(CCC(=O)Nc2cccc(F)c2)C1 (configuration not stated),-20%,-3%,9%,>57
O=C(CCN1C(=O)C2C3C=CC(C3)C2C1=O)Nc1nccs1 (configuration not stated),-1%,-2%,-5%,>57
Cc1cc(-c2cc(C)c(O)c(C(C)(C)C)c2)cc(C(C)(C)C)c1O,2.5µM*,-4%[5.75 µM],-2%[5.75 µM],>57
Cc1cc(C(C)(C)C)c(O)c(C(C)(C)C)c1,.,4%,12%,.
CN(CCNC(=O)c1cn(C)c2ccc(S(=O)(=O)N(C)C)cc2c1=O)CCc1ccccc1,-13%,4µM*[single pt active],14%,>57
O[Si@](CCCN1CCCCC1)(c1ccc(F)cc1)C1CCCCC1,-3%,36%,2%,>57
COc1ccc(N2CSC3=C(C#N)C(c4cccs4)CC(=O)N3C2)cc1 (configuration not stated),?,-22%,-6%,>57
O=C(NCCCN1CCN(c2ccccc2F)CC1)C1CCCN(S(=O)(=O)c2cnc[nH]2)C1 (configuration not stated),-2%,4µM*[single pt active],11%,.
Cc1nc2c3ccccc3n(CC#N)c(=O)n2n1,-11%,2.5µM*[single pt active],11%,>57
CO/N=C(/C)CCC(=O)OC[C@@H]1O[C@H](c2ccccc2)C=C[C@@H]1Oc1ccc(OC)cc1,-3%[0.064 µM],.,.,.
CN(C)CCNc1oc(-c2ccccc2F)nc1C#N,-8%,4µM*[single pt active],13%,>57
NS(=O)(=O)c1ccc(NC(=O)CCC2CCCCC2)cc1,-22%,7.9µM*,9%,.
Cc1ccccc1N1C(=O)c2ccccc2C1Nc1cccnc1 (configuration not stated),-3%,4µM*[single pt active],13%,>57
CNc1nc(Nc2ccc(C(C)=O)cc2)nc(OC(C(F)(F)F)C(F)(F)F)n1,10µM*,38%,2%,>57
NC(=O)CN1CCN(C(=O)NC2CCCCC2)CC1,-2%,3.2µM*[single pt active],16%,>57
Nc1ncnc2c1ncn2[C@@H]1O[C@@H](CO)[C@H](O)[C@@H]1O,?,0%,-2%,>57
CCN(CC)CCOc1c(Br)ccc2c1sc1nc3n(c(=O)c12)CCC3,7.9µM*,24%,-2%,.
C[C@H](CCC(=O)O)[C@H]1CC[C@]2(C)[C@@H]3C(=O)C[C@H]4C(C)(C)[C@@H](O)CC[C@]4(C)[C@H]3C(=O)C[C@@]12C,?,-2%[5.75 µM],-2%[5.75 µM],>11
COc1ccc(COC(=O)N/N=C2/C[C@@H](O)[C@@H](O)[C@@H]3[C@@H]4C(=O)N(c5cccc(Oc6ccccc6)c5)C(=O)[C@H]4CC[C@H]23)cc1,-12%[8 µM],.,.,.
